Hit rate of the full screen: of about 420,000 compounds, about 50,000 (12%) were called active. Roughly 26% stayed inconclusive and do not appear here. The entries come from a sample that favours actives as a whole. Unmarked numbers belong to inactive results. The call rests on the fitted dose curve; in most records, active means well fitted inhibition curve with a large enough effect; inconclusive means small, poorly fitted or top-dose-only effect; inactive means flat fitted curve, though single readings scatter.
On the % scale 0 is the no-effect control and ±100 the full control effect; potency means the concentration at half of the fitted maximal effect.

This assay in a line: qHTS for Inhibitors of human tyrosyl-DNA phosphodiesterase 1 (TDP1): qHTS in cells in presence of CPT. Further: nearly all actives have a fitted effect of over 55% in size. Conditions: chicken DT40 Tdp1-/-;hTDP1 cells + 20 nM CPT, ATP luminescence, 48 h; series mostly up to 46.2 µM; activity change, negative = growth inhibition: at the top concentration. The gist of the method:
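Chicken DT40 Tdp1-/- cells complemented with human TDP1, 400 cells/well, exposed to compounds plus 20 nM camptothecin for at least 48 h at 37 C; viability read as ATP content by CellTiter-Glo luminescence.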
On the technique in general: qHTS replaces the single test concentration by a dilution series.
Consider `CCN(CC(=O)NCc1ccco1)S(=O)(=O)c1ccc(F)cc1`, for which the “activity change, negative = growth inhibition” value is -0.0669%.

Take `COCCN1C(=O)c2oc3c(C)cc(C)cc3c(=O)c2C1c1cccc(O)c1` (stereo not given): the “activity change, negative = growth inhibition” value is -26.3%.

Regarding `COc1cccc(C2Nc3cccc4cccc(c34)N2)c1`, the “activity change, negative = growth inhibition” value was -4.51%.

`Cc1ccc(S(=O)(=O)N(CCc2ccccc2)c2ccc3c(c2)C2CC3CCN2C(=O)OCc2ccccc2)cc1` (stereo not given): the Potency was 20.6 µM (active).

As for `O=C(O)Cc1sc(-c2ccccc2)nc1-c1cccs1`, the “activity change, negative = growth inhibition” value was -3.68%.

For `CN(Cc1c(F)cccc1Cl)C(=O)CNC(=O)c1ccc2c(c1)OCO2`, the “activity change, negative = growth inhibition” value is -12.9%.

`Cc1ccc(Nc2nc(N3CCOCC3)nc(N3CCOCC3)n2)cc1Cl`: the Potency is 23.1 µM (active).

Turning to `COCCNC(=O)C1CCCN(Cc2ccccc2Cl)CC1` (stereo not given), the “activity change, negative = growth inhibition” value was -11%.

For the compound `COc1cccc(-c2cc(C(=O)N/N=C/c3ccc(OC)c(COC(C)=O)c3)c3ccccc3n2)c1`, the Potency is 8.2 µM (active).

For the compound `CN1CCc2c(sc3c2c(NCc2ccco2)nc2nnnn23)C1`, the Potency is 29.1 µM (active).

Turning to `C=C1c2cccc(OC)c2O[C@H](C(=O)OCC)[C@@H]1CCCCCC`, the “activity change, negative = growth inhibition” value is -20.2%.

For the compound `CC(=O)Nc1ccc(Nc2c3ccccc3nc3ccccc23)cc1`, the Potency is 0.326 µM (active).

`COc1cccc(N2CC(NS(=O)(=O)c3ccc(Cl)cc3)CC2=O)c1` (stereo not given): the “activity change, negative = growth inhibition” value is -12.5%.

On to `CCN(CC)CCN(C(=O)c1ccc(S(=O)(=O)N2CCOCC2)cc1)c1nc2cc3c(cc2s1)OCCO3`, for which the “activity change, negative = growth inhibition” value was -18.7%.

Turning to `Cc1ccc(SC(CC(=O)c2ccc(C(C)(C)C)cc2)C(=O)O)cc1` (stereo not given), the Potency was 3.66 µM (active).

Turning to `Cc1cccc(C(=O)OCC(=O)Nc2sccc2C(N)=O)c1C`, the “activity change, negative = growth inhibition” value is 6.25%.

For `Cc1c(NC(=O)CSCc2ccccc2)cccc1C(=O)O`, the “activity change, negative = growth inhibition” value is -1.33%.

As to `COc1ccc(C2CC(=O)NC(=O)C2)cc1`, the “activity change, negative = growth inhibition” value is 7.32%.

`CCNC(=O)Cn1nc(C)n2c(cc3c(OC)cccc32)c1=O`: the “activity change, negative = growth inhibition” value is 7.15%.

Regarding `COc1cccc(/C=N/Nc2ncc(C(F)(F)F)cc2Cl)c1O`, the Potency was 4.61 µM (active).

As to `Cc1cc(C)nc(-n2nc(C)cc2NC(=O)c2ccc(F)cc2F)n1`, the Potency was 4.11 µM (active).

Take `O=C(Nc1ccc(Cl)c(Cl)c1)N1CC=C(c2ccccc2)CC1`: the Potency is 23.1 µM (active).

`O=C(CSc1nnc2ccccn12)c1ccccc1`: the “activity change, negative = growth inhibition” value is -8.77%.

Consider `CCCCC(CCCC)c1ccc(C=Nc2ccc(/C=C/c3ccnc4ccccc34)cc2)cc1`, for which the Potency was 17.8 µM (active).

On to `Cc1ccc(Cn2c(=O)n(Cc3nc(-c4ccccc4)no3)c(=O)c3cc4c(cc32)OCO4)cc1`, for which the “activity change, negative = growth inhibition” value is -3.36%.

As for `Cc1cc(C)c(NC(=O)CN2C(=O)NC(Cc3ccccc3)C2=O)c(C)c1` (stereo not given), the “activity change, negative = growth inhibition” value was -14.1%.

In the case of `CC(C)CN1C(=O)CN(S(C)(=O)=O)CC1(C)C(=O)NCc1ccccc1` (stereo not given), the “activity change, negative = growth inhibition” value was -2.61%.

Take `CC(=O)N1CCN(C(=O)c2cccc(S(=O)(=O)Nc3ccc(C)cc3)c2)CC1`: the “activity change, negative = growth inhibition” value is -5.91%.

In the case of `COc1ccc(CCN(C)C(=O)C2CCCN(Cc3ccc(OC)c(OC)c3)C2)cc1OC` (stereo not given), the “activity change, negative = growth inhibition” value was 34.4%.

With `COc1cc(OC)c2c(-c3cccc(-c4cccc(N)c4)c3)cc(=O)oc2c1`, the Potency is 4.61 µM (active).

With `CN(C)S(=O)(=O)c1cccc(NC(=O)COC(=O)c2cc(=O)[nH]c(=O)[nH]2)c1`, the “activity change, negative = growth inhibition” value is 4.15%.

In the case of `Cc1ccc2c(c1)C(O)(CC(=O)c1cccc(-n3cccc3)c1)C(=O)N2` (stereo not given), the “activity change, negative = growth inhibition” value was 8.92%.

On to `CC1(C)Cc2cccc(OCC(=O)NCc3ccccc3)c2O1`, for which the “activity change, negative = growth inhibition” value is -13.5%.

With `CC(C)N(C(=O)Cn1c(SCC(=O)N2CCN(c3ccccc3)CC2)nc2ccccc21)C(C)C`, the “activity change, negative = growth inhibition” value is 0.282%.

Turning to `O=C(NCc1ccc2c(c1)OCO2)c1cc([N+](=O)[O-])ccc1N1CCOCC1`, the Potency is 3.26 µM (active).

As to `Cc1noc(C)c1-c1nc(Nc2ccccc2)c2ccccc2n1`, the “activity change, negative = growth inhibition” value is 8.15%.

Regarding `O=C(CSc1nccn1-c1cccc(F)c1)NC1CCCC1`, the “activity change, negative = growth inhibition” value was 5.14%.

`CC(NS(=O)(=O)c1ccc(Br)cc1)C(=O)NCC1CCCO1` (stereo not given): the “activity change, negative = growth inhibition” value is -1.17%.

In the case of `CC(=O)N1CCC(N(C(=O)Nc2ccc(Cl)cc2)C(C)C)CC1`, the “activity change, negative = growth inhibition” value was -1.36%.

Turning to `CCn1c(COc2cccc(OC)c2)nnc1SCC(=O)N1CCOCC1`, the “activity change, negative = growth inhibition” value was -2.28%.

On to `COc1ccc2c(CN3CCN(S(=O)(=O)c4cccs4)CC3)cc(=O)oc2c1`, for which the “activity change, negative = growth inhibition” value is -24.3%.

For the compound `Cc1ccc(Nc2ncnc3c2cnn3C)c(C)c1`, the “activity change, negative = growth inhibition” value is -27.3%.

As for `O=C(Nc1cccc(C(=O)O)c1)/C(=C\c1ccccc1)NC(=O)c1ccc(Br)o1`, the “activity change, negative = growth inhibition” value is 3.2%.

As to `Fc1ccccc1Cc1ccc(Cl)nn1`, the “activity change, negative = growth inhibition” value is 1.4%.

Take `O=C(c1ccco1)N1CCN(C(=S)Nc2cc(F)cc(F)c2)CC1`: the “activity change, negative = growth inhibition” value was -16.4%.

With `O=C(NNC(=O)c1ccc2ccccc2c1)c1ccc(Cl)cc1`, the “activity change, negative = growth inhibition” value was -9.35%.

Turning to `O=S(=O)(NCCS(=O)(=O)N1CCN(c2ccccc2)CC1)c1ccc(Cl)cc1`, the “activity change, negative = growth inhibition” value was -9.4%.

For `CCOc1ccc(C(=O)Nc2ccc(CN3CCOCC3)cc2)cc1Cl`, the “activity change, negative = growth inhibition” value was -16.5%.

With `O=C(CCCn1c(SCC(=O)c2ccccc2)nc2ccccc2c1=O)NCC1CCCO1` (stereo not given), the Potency was 16.4 µM (active).

With `N#C/C=C/N1CCN(Cc2ccc3c(c2)OCO3)CC1`, the “activity change, negative = growth inhibition” value is 6.4%.

Consider `CC1(C)CC(=O)C=C(N2CCOCC2)C1`, for which the “activity change, negative = growth inhibition” value is 13.7%.

As to `CC1(C)CC(=O)C=C(c2cccc3c2Oc2ccccc2S3)C1`, the “activity change, negative = growth inhibition” value is 2.73%.

Regarding `O=C(NCc1ccccc1)C(c1ccco1)N(C(=O)c1csnn1)c1ccccc1F` (stereo not given), the “activity change, negative = growth inhibition” value is -13%.

For `O=[N+]([O-])c1ccccc1/C=C/CN1CCC(O)CC1`, the “activity change, negative = growth inhibition” value was -8.2%.

With `CC(=O)Nc1ccc(NC(=O)c2ccc3c(c2)C(=O)N(c2ccccc2C)C3=O)cc1`, the “activity change, negative = growth inhibition” value was -2.84%.

These data come from PubChem BioAssay AID686979 (National Center for Advancing Translational Sciences (NCATS), 2013).
